# Source: PubChem BioAssay (EPA / NIEHS)
# Activity calls are given as the source filed them. How the source made its calls: active means hit-call score of the fitted dose curve at least 0.9, where 1 is the maximum; inactive means score below 0.9.
# Read-out: catalase (CAT), CAT (gene 847)
# Experiment: LTEA_HepaRG_CAT: Life Technologies and Expression Analysis (LTEA) Assay for catalase (CAT) using HepaRG (AID 2283452);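 on AC50: TaqMan qRT-PCR signal normalized to ACTB GAPDH and POLR2A housekeeping genes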
# Conditions: mRNA level, 48 h; actives raise or lower the signal
# Description: LTEA_HepaRG is a cell based, multiplexed-readout assay that uses HepaRG, a human liver cell line, with measurements taken at 48 hours after chemical dosing on a 96-well plate.LTEA_HepaRG_CAT is one of 102 assay component(s) measured in the LTEA HepaRG cell culture assay. It is a marker of Oxidative Stress.Data from the assay component LTEA_HepaRG_CAT was analyzed into 1 endpoint. This assay endpoint, LTEA_HepaRG_CAT, was analyzed with bidirectional fitting relative to DMSO as the negative control and baseline of activity. Using a type of inducible reporter, measures of mRNA induction for gain or loss-of-signal activity can be used to understand regulation of transcription factor activity. To generalize the intended target to other relatable targets, this assay endpoint is annotated to the catalase intended target family, where the subfamily is oxidative stress.
# A total of 1060 chemcials from the ToxCast library were tested in eight-point concentration-response experiments. Cell culture and cytotoxicity assays were conducted at Thermo Fisher Scientific's Custom Services facility (Madison, WI). A single lot of human HepaRG cells (Thermo Fisher Scientific, Frederick, MD) was used for the cell culture experiments. 96-well format collagen type I coated plates of human HepaRG cells were prepared using established methods. Briefly, cryopreserved HepaRG cells were thawed, plated at a density of approximately 100,000 cells/well in HepaRG Thaw, Plate, and General Purpose media (HPRG770, Thermo Fisher Scientific), and incubated for 48 hours. 0.5% DMSO was selected as vehicle control to balance the requisite need of DMSO in HepaRG cultures to maintain differentiation (for example, baseline metabolism, proportions of hepatocytes vs. cholangiocytes), while enabling further hepatic receptor pathway activation (for example, PXR and CAR) in response to chemical exposure. 48 hours after plating, the culture medium was replaced with HepaRG Serum-Free Incudtion Media. Cells were exposed to each test chemical in duplicate and maintained in CO2 incubators for another 48 hours. Chemical plates were thawed to room temperature and 200x concentrations of treatment groups were prepared. 8-point conentration-reponse curves were made with the highest exposure at 100 uM, followed by half-log dilutions, all in 0.5% DMSO. Each test plate contained variouse controls, induction positive controls (1mM phenobarbital), cytotoxicity positive controls ([…] aflatoxin B1), vehicle controls (0.5% DMSO), and total lysis controls (0.5% DMSO). Cell morphology images were taken using an Essen IncuCyte FLR automated microscope, with six 96-well plates imaged in about 24 minutes. Images were captured and exported and JPEG files. Spent culture media was transfered to black-well plates for the LDH assay, and remaining media was sorted at -80 C for later use. Cells were treated with RLT buffer and frozen until shipped for gene expression analysis. Total RNA was isolated from the cell suspension in 75 uL of Buffer RLT (Qiagen, Germantown, MD 20874) by Quintiles/Expression Analysis (Durham, NC) using a custom isolation procedure. Total RNA from each plate well was transferred to a preamplification plate. Fluidigm's 96.96 Dynamic ArrayTM (Fluidigm, Amsterdam, the Netherlands) technology was used for gene expression analyses by quantitative reverse transcription polymerase chain reaction (qRT-PCR, performed by Quintiles/Expression Analysis, Durham, NC)89. Standard TaqManTM Assays (Applied Biosystems/ThermoFisher Scientific, Foster City, CA) were used to assess the expression of 93 genes selected based on their selectivity and sensitivity to important hepatic receptors known to be modulated by environmental chemicals; importance in human hepatocyte functionality; and hepatotoxicity. […]
Structure (SMILES),outcome,AC50
CN1COCN(Cc2cnc(Cl)s2)C1=N[N+](=O)[O-],inactive,–
COc1ccc(C(=CC(=O)N2CCOCC2)c2ccc(Cl)cc2)cc1OC,inactive,–
CN(C)NC(=O)CCC(=O)O,inactive,–
CSc1nnc(C(C)(C)C)c(=O)n1N,inactive,–
CCOP(=S)(OCC)Oc1ccc([N+](=O)[O-])cc1,inactive,–
CCC(CC)Nc1c([N+](=O)[O-])cc(C)c(C)c1[N+](=O)[O-],inactive,–
COc1cccc(C(=O)NN(C(=O)c2cc(C)cc(C)c2)C(C)(C)C)c1C,inactive,–
CC(COc1ccc(Oc2ccccc2)cc1)Oc1ccccn1 (stereo not given),inactive,–
S=C1NCCN1,inactive,–
C[N+]1(C)CCCCC1,inactive,–
CN(C)C(=O)Nc1cccc(C(F)(F)F)c1,inactive,–
Nc1nc(N)nc(NC2CC2)n1,inactive,–
O=c1ccc(=O)[nH][nH]1,inactive,–
CCc1cccc(C)c1N(C(=O)CCl)C(C)COC (stereo not given),inactive,–
CCCCN(CC)c1c([N+](=O)[O-])cc(C(F)(F)F)cc1[N+](=O)[O-],inactive,–
CC(C)=CC1C(C(=O)OCN2C(=O)C3=C(CCCC3)C2=O)C1(C)C (stereo not given),inactive,–
C[Si](Cn1cncn1)(c1ccc(F)cc1)c1ccc(F)cc1,–,50 µM (active)
CCOC(=O)CC(SP(=O)(OC)OC)C(=O)OCC (stereo not given),inactive,–
CSc1nc(NC(C)C)nc(NC(C)C)n1,–,50 µM (active)
O=C(O)c1cc(Oc2ccc(C(F)(F)F)cc2Cl)ccc1[N+](=O)[O-],inactive,–

Structure (SMILES),outcome,AC50
COP(=O)(OC)C(O)C(Cl)(Cl)Cl (stereo not given),inactive,–
FC(F)C(F)(F)OCC(Cn1cncn1)c1ccc(Cl)cc1Cl (stereo not given),–,49.8 µM (active)
CCCSP(=O)(OCC)SCCC,inactive,–
CNC(=O)ON=C(SC)C(=O)N(C)C,inactive,–
COP(=O)(OC)OC(Br)C(Cl)(Cl)Br (stereo not given),inactive,–
CCC(=NOC/C=C/Cl)C1=C(O)CC(C2CCOCC2)CC1=O (stereo not given),inactive,–
CC1=NNC(=O)N(/N=C/c2cccnc2)C1,inactive,–
CCc1cnc(C2=NC(C)(C(C)C)C(=O)N2)c(C(=O)O)c1 (stereo not given),inactive,–
C=C(C)[C@H]1Cc2c(ccc3c2O[C@@H]2COc4cc(OC)c(OC)cc4[C@@H]2C3=O)O1,–,1.75 µM (active)
CCOP(=O)(NC(C)C)Oc1ccc(SC)c(C)c1 (stereo not given),inactive,–
CCCCOC(=O)[C@@H](C)Oc1ccc(Oc2ccc(C#N)cc2F)cc1,inactive,–
CC(C)N(C(=O)SCC(Cl)=C(Cl)Cl)C(C)C,inactive,–
CCCCSP(=O)(SCCCC)SCCCC,inactive,–
CCOC(=O)COc1cc(-c2nn(C)c(OC(F)F)c2Cl)c(F)cc1Cl,inactive,–
Cc1ccn2nc(S(=O)(=O)Nc3c(F)cccc3F)nc2n1,inactive,–
CNC(=O)Oc1cccc2c1OC(C)(C)O2,inactive,–
C#CCC1=C(C)C(OC(=O)C2C(C=C(C)C)C2(C)C)CC1=O (stereo not given),inactive,–
C#CC(C)(C)NC(=O)c1cc(Cl)cc(Cl)c1,inactive,–
CC[C@H](C)[C@H]1O[C@]2(C=C[C@@H]1C)C[C@@H]1C[C@@H](C/C=C(\C)[C@@H](O[C@H]3C[C@H](OC)[C@@H](O[C@H]4C[C@H](OC)[C@@H](NC)[C@H](C)O4)[C@H](C)O3)[C@@H](C)/C=C/C=C3\CO[C@@H]4[C@H](O)C(C)=C[C@@H](C(=O)O1)[C@]34O)O2,–,12.7 µM (active)
COP(=O)(OC)SCn1c(=O)oc2cc(Cl)cnc21,inactive,–
